# Source: PubChem (several laboratories)
# Mtb betalactam: beta-lactam sensitization of Mtb H37Rv, H37Rv | M. tuberculosis H37Rv growth with meropenem, percent inhibition | inhibition, % at 25 µM | 330,000 compounds, 0.27% hits; call rule not given here;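 further: growth measured after seven days incubation then overnight dye step; 0% = bacteria only wells and 100% = bacteria with antibiotic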
# Mtb UGM inh: M. tuberculosis UGM enzyme inhibitors, primary screen, biochemical, fluorescence polarization, single point; UDP-galactopyranose mutase (Mycobacterium tuberculosis (strain ATCC 25618 / H37Rv)), …; purified UGM, fluorescence polarization probe displacement; inhibition, % at 10 µM; 320,000 compounds, 0.06% hits; AID 504406, 2011; in the data active means inhibition above about 10%, passing the limit was not always enough; inconclusive means no clear call, values can overlap the other calls
# Rv3671c inh: Rv3671c serine protease inhibitors, primary screen, biochemical, fluorescence polarization, M. tuberculosis H37Rv; 320,000 compounds, 0.048% hits; inhibition, % at 5.96 µM; in the data active means inhibition above about 38%;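 further: extracellular domain of Rv3671c used as enzyme; 0% = enzyme with DMSO and 100% = no enzyme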
# RecA intein inh: Mtb RecA intein splicing inhibitors, primary screen, biochemical, fluorescence, HTS; Protein RecA (Mycobacterium tuberculosis (strain ATCC 25618 / H37Rv)), P9WHJ3; cell-free RecA intein splicing; inhibition, % (concentration not given with the values); 290,000 compounds, 0.75% hits; AID 2221, 2009; in the data active means inhibition above about 30%; inconclusive means no clear call, values can overlap the other calls;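 further: 0% = vehicle wells and 100% = reference inhibitor control wells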
# Mtb FBA inh: Mtb FBA enzyme inhibitors, primary screen, biochemical, fluorescence, strain H37Rv. inhibition, % at 1 µM. purified M. tuberculosis FBA, fluorescence read-out. 360,000 compounds, 2.3% hits. Fructose-bisphosphate aldolase (Mycobacterium tuberculosis (strain ATCC 25618 / H37Rv)), …;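 further: 0% = vehicle and 100% = reference inhibitor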
# GDH-TPI counter-1: GDH-TPI coupling enzyme inhibitors, primary screen, artefact control for M. tuberculosis FBA inhibitor project, biochemical, absorbance, full deck. AID 588335, 2011. 360,000 compounds, 1.2% hits. GDH-TPI coupled enzyme counterscreen, NADH absorbance. inhibition, % at 4.8 µM; in the data active means inhibition above about 30%;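 further: 0% = DMSO wells and 100% = wells lacking the enzyme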
# Mtb FBA confirm: M. tuberculosis aldolase blockers, biochemical, fluorescence, strain H37Rv, confirmation; shares compounds with Mtb FBA inh; purified M. tuberculosis FBA, fluorescence read-out; inhibition, % at 1 µM; 5,600 compounds, 78% hits;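 further: 0% = vehicle wells and 100% = reference inhibitor wells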
# GDH-TPI counter-2: GDH-TPI coupling enzyme inhibitors, artefact control for M. tuberculosis FBA inhibitor project, biochemical, fluorescence, high throughput | GDH-TPI coupled enzyme counterscreen | AID 652141, 2013 | shares compounds with Mtb FBA inh | inhibition, % at 1 µM | 5,600 compounds, 81% hits; in the data active means inhibition above about 10%
# Active calls of the source: *; ? = inconclusive; . = not tested or not shown; + = active, no number. In the library only some 4% were active in any assay of this set; here they are far more common. Unless noted, no stated cut-off is given here; in the data, active means inhibition above about 27%; inactive means the rest.
SMILES,Mtb betalactam,Mtb UGM inh,Rv3671c inh,RecA intein inh,Mtb FBA inh,GDH-TPI counter-1,Mtb FBA confirm,GDH-TPI counter-2
C=CCn1c(C)cc(C(=O)COC(=O)c2cncc(Br)c2)c1C,94.3,0.7,-0.4,.,-1.3,-1.3,.,.
O=C(/C=C\N1CCOCC1)c1ccc(Br)cc1,-6.0,1.8,-4.3,-0.3,-3.0,23.6,.,.
COC(=O)c1ccc(/C=N/NC(=O)CC(=O)NC(C)C)cc1,5.6,0.9,-4.9,1.0,-2.7,2.8,.,.
CCN(C(=O)c1cc2c(=O)n3cccc(C)c3nc2n1CCCOC)C1CCCCC1,2.4,0.3,-13.7,-29.7,37.8*,12.9,103.1*,84.8*
O=C(O)CC1NC(=S)N(c2ccccc2)C1=O (stereo unspecified),10.4,-1.4,1.6,0.4,5.7,6.7,.,.
COc1ccccc1-c1cc2c(c3c1ccn3C)C1CCC2O1 (stereo unspecified),.,.,.,.,72.8*,.,127.4*,104.3*
COc1ccc(-c2nc(C(N)=O)c3[nH]c(=O)n(-c4ccccc4OC)c3n2)c(OC)c1,1.6,0.3,-9.8,2.7,6.8,25.4,.,.
O=C(Nc1ccc(-c2nc3ccccc3o2)cc1)C1CCCO1 (stereo unspecified),72.8,-1.5,4.9,3.6,34.3*,17.8,-3.1,-1.8
Nc1ncc2c(n1)-c1ccccc1CC2,-11.5,2.4,12.3,0.1,63.6*,19.2,17.2,9.3
CCOC(=O)c1cc2c(=O)n3ccccc3nc2n(CCOC)c1=NC(=O)c1c(-c2c(F)cccc2Cl)noc1C,10.6,1.9,-3.1,0.2,49.1*,36.6*,177.8*,165.7*
CCOC(=O)CCc1c(C)n(CC)c2cc(-c3ccccc3OC)nn2c1=O,-9.2,1.2,-2.5,0.0,66.5*,7.6,+,+
COc1cc(NC(=O)Cn2cnc(C(=O)Nc3ccc(C)c(C)c3)n2)cc(OC)c1OC,.,.,.,.,-2.2,0.0,.,.
CC(=O)Nc1cnc(/C=C\CCCO)cn1,.,.,.,.,31.6*,14.2,0.6,-4.0
CCOc1ccc(-c2nc(C#N)c(NCc3ccco3)o2)cc1,3.7,0.9,-7.9,2.0,52.8*,8.5,57.8*,50.4*
CCOc1cc(S(=O)(=O)N(CC)CC)c(OCC)cc1-n1cnnn1,8.4,.,3.7,-1.3,28.0*,10.4,193.2*,136.5*
Cc1ccc(C)c(NC(=O)CN(C)C(=O)c2ccccc2Cc2ccccc2)c1,-11.3,1.7,5.0,-2.4,1.1,-1.4,.,.
Cc1cc(C)nc(Nc2ccc(N3CCOCC3)cc2)n1,2.8,-0.4,6.8,-6.0,5.2,6.7,.,.
CCOC(CCNC(=O)CCC(=O)Nc1ccc2nc(N3CCN(C)CC3)cc(C)c2c1)OCC,1.2,-1.3,9.3,-1.6,18.8,6.2,.,.
Cc1cccc(C)c1NC(=O)CNC(=O)c1ccc2ccccc2n1,-5.9,-4.3,-0.8,.,6.0,-0.5,.,.
COC(=O)c1ccccc1NC1CC(=O)N(c2c(C)cccc2C)C1=O (stereo unspecified),-3.3,0.1,0.3,-1.9,89.2*,9.0,+,+
Cc1nc(-c2ccc(Cl)cc2)sc1C1(C)CC(c2ccc(F)cc2)=NO1 (stereo unspecified),4.5,-2.9,-6.6,6.1,-1.8,6.0,.,.
O=C(Nc1ccccc1)Nc1cccc2ccccc12,66.6,-1.3,1.6,.,7.0,13.0,.,.
COCCCNC(=O)C[C@H]1C[C@H](C(=O)N2CCOCC2)[C@@]2(C)c3[nH]c4cc(-c5ccco5)ccc4c3CCN2C1=O,.,.,.,.,33.2*,0.5,15.1,11.4*
